# Entries with a potency or affinity are not part of this list. Records with an inconclusive call do not appear. Active and inactive are the calls of the source.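 The calls were made as follows: active = compound lowering the signal whose fitted half-maximal concentration is at most ten times its top tested dose; inconclusive = flat curve with 30 to 70% loss, or poor fit; inactive = the rest.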
# Experiment: viability loss in Mcl1-dependent HMC-1-8 cells, dose response, selectivity assay for A1 inhibitor project, cell-based, luminescence, dry powder (AID 504415)
compound,measurement,value
C/C1=C/C(=O)O[C@@H]2C[C@@H](CC[C@H](C)/C=C\CC1)O[C@@](O)(C1CSC(=O)N1)C2 (stereo partly specified),outcome,inactive
